# Test results: PMC5913336, “True equilibrium measurement of transcription factor-DNA binding affinities using automated polarization microscopy”
# Target: Tll (Drosophila melanogaster, UniProt P18102 21-118)
# Test: FP; 33 mM phosphate pH 7.0, 90 mM NaCl, 0.01% Tween 20, 0.1 mM DTT, 0.5% agarose; room temperature
# Details: tags: N-GST (pGEX-6P-1, kept); dsDNA, one strand shown
# Sequence of Tll (P18102 21-118): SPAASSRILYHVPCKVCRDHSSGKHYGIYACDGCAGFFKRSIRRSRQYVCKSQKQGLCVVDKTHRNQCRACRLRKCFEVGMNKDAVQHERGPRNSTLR
Sequence,binding signal,Kd
AAAAACTCAAAT,57.7 Kd / Kd of best base at the position,–
AAAAAATCAAAT,10.1 Kd / Kd of best base at the position,–
AAAAAGTCAAAA,1.57 Kd / Kd of best base at the position,–
AAAAAGTCAAAG,2.05 Kd / Kd of best base at the position,–
AAAAAGTCGAAT,5.21 Kd / Kd of best base at the position,–
AAAAAGTCAATT,1.96 Kd / Kd of best base at the position,–
TAAAAGTCAAAT,2.03 Kd / Kd of best base at the position,–
AAAAAGTAAAAT,18.6 Kd / Kd of best base at the position,–
AAAAAGTCTAAT,13.1 Kd / Kd of best base at the position,–
AATAAGTCAAAT,2.37 Kd / Kd of best base at the position,–
AAAAAGTGAAAT,71.7 Kd / Kd of best base at the position,–
AAAAAGTCAAAT,–,~4.1 nM
AAAAAGGCAAAT,7.78 Kd / Kd of best base at the position,–
AAAAATTCAAAT,71.4 Kd / Kd of best base at the position,–
CAAAAGTCAAAT,2.71 Kd / Kd of best base at the position,–
AAATAGTCAAAT,12.4 Kd / Kd of best base at the position,–
AAAAAGTTAAAT,2.32 Kd / Kd of best base at the position,–
AAAATGTCAAAT,15 Kd / Kd of best base at the position,–
AAAACGTCAAAT,8.65 Kd / Kd of best base at the position,–

Sequence,binding signal,Kd
AAAGAGTCAAAT,3.96 Kd / Kd of best base at the position,–
GAAAAGTCAAAT,1.71 Kd / Kd of best base at the position,–
AAAAAGTCATAT,3.23 Kd / Kd of best base at the position,–
AAAAAGTCAGAT,4.13 Kd / Kd of best base at the position,–
AAAAAGTCAACT,2.61 Kd / Kd of best base at the position,–
AAAAAGACAAAT,36.4 Kd / Kd of best base at the position,–
AAAAGGTCAAAT,6.02 Kd / Kd of best base at the position,–
AAACAGTCAAAT,11.1 Kd / Kd of best base at the position,–
AAAAAGTCCAAT,14.4 Kd / Kd of best base at the position,–
AGAAAGTCAAAT,2.99 Kd / Kd of best base at the position,–
ATAAAGTCAAAT,2.33 Kd / Kd of best base at the position,–
ACAAAGTCAAAT,3.41 Kd / Kd of best base at the position,–
AACAAGTCAAAT,3.38 Kd / Kd of best base at the position,–
AAAAAGTCACAT,1.72 Kd / Kd of best base at the position,–
AAGAAGTCAAAT,1.73 Kd / Kd of best base at the position,–
AAAAAGTCAAGT,3.05 Kd / Kd of best base at the position,–
AAAAAGTCAAAC,1.05 Kd / Kd of best base at the position,–
AAAAAGCCAAAT,7.08 Kd / Kd of best base at the position,–
